The sample as a whole holds a higher share of hits than the screen did.
MBNL1-CUG inh: MBNL1-poly(CUG) RNA binding inhibition; TR-FRET MBNL1-His/biotin-(CUG)12 binding, 665/545 ratio; Potency, µM (highest dose often 57.5 µM), for inactives: at the highest dose activity change, negative = inhibition, actives largely listed as inhibitors; 280,000 compounds, 0.036% hits; AID 2675; active means well fitted inhibition curve with a large enough effect in the signal ratio, with a control signal flat, not every such curve was filed as active; inconclusive means small, poorly fitted or top-dose-only effect, or effect the other way, or a change in a side signal; inactive means no such curve, though single readings can be large or run the other way; the % refers to the signal ratio; further: potency means the concentration at half of the fitted maximal effect; on the % scale 0 is the no-effect control and ±100 the full control effect
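Compound titration spanned 92 nM–58 uM against the MBNL1-His/biotin-(CUG)12 complex. After 60 min at room temperature with 5 nM streptavidin-XL665 and 0.055 ng/ul terbium anti-His, ratiometric 665/545 nm emission (Ex 340 nm) normalized to controls.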
Rango dissoc inh: inhibitors of RanGTP-induced Rango-importin beta complex dissociation; 340,000 compounds, 0.071% hits; Potency, µM (titrated, usually from 46.1 µM), without a hit: top-dose activity change, negative = inhibition; Biochemical FRET Rango-importin beta, RanGTP-induced dissociation; further: potency means the concentration at half of the fitted maximal effect; % of control where 0% means no effect; nearly all actives have a fitted effect of over 45% in size
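Quantitative HTS using a FRET biosensor: 0.1 uM Rango, 0.25 uM importin beta, 0.6 uM Ran, 2 mM GTP, 0.2 uM RCC1 final, PBS with DTT, Tween-20 and BSA. Post-read taken 45 min after Ran addition.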
Rango-impB inh: inhibitors of Rango-importin beta complex formation. Rango CFP/YFP FRET sensor + importin beta, 45 min. 340,000 compounds, 0.031% hits. Potency, µM (top dose mostly 92.2 µM), for the others: at the highest dose inhibition of complex formation. Q14974;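 further: potency means the concentration at half of the fitted maximal effect; 0% = DMSO wells and 100% = buffer wells lacking importin beta; nearly all actives have a fitted effect of over 15% in size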
Target sequence (Q14974 whole entry, looked up): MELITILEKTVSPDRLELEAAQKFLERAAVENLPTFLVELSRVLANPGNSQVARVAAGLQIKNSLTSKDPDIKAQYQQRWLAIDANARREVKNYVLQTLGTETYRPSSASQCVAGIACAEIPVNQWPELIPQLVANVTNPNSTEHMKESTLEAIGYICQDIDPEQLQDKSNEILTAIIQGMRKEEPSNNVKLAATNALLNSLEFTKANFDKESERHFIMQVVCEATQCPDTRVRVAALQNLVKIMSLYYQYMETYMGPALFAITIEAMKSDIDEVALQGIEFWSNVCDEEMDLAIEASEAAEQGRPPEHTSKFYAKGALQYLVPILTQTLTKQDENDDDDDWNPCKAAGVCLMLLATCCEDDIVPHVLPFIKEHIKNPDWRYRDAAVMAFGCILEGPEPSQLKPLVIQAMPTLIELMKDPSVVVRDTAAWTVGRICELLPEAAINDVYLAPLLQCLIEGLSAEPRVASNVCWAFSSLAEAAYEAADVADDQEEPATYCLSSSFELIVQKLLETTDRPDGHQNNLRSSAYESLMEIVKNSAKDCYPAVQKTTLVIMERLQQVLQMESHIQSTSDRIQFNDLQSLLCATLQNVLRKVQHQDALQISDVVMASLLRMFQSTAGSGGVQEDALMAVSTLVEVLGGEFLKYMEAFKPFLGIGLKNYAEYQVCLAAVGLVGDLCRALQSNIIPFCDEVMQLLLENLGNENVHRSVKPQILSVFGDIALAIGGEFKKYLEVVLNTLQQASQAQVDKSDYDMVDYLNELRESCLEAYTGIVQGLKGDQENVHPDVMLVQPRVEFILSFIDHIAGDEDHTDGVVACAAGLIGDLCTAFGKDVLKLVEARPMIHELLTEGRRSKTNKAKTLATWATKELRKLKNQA
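FRET biosensor (snurportin 1 IBB flanked by EYFP and cerulean), 50 nM, with compound 5 min, then 0.125 microM importin beta in PBS, 1 mM DTT, 0.02% Tween-20, 0.1% BSA. CFP/YFP ratio read after 45 min at room temperature; pre-read flags interference.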
ClpP mod: qHTS Assay for Activators of ClpP. ATP-dependent Clp protease proteolytic subunit (Bacillus subtilis (strain 168)), P80244. purified B. subtilis ClpP, FRET peptide cleavage, 20 min. Potency, µM (series often up to 57.5 µM), without a hit: at the highest dose activity change, negative = active. 340,000 compounds, 1.9% hits. AID 651965, 2013; active means well fitted falling curve with a large enough effect; inconclusive means small, poorly fitted or top-dose-only effect; inactive means no such curve, though single readings can be large or run the other way; further: potency means the concentration at half of the fitted maximal effect; the source files actives as falling curves though it sought activators and does not explain the sign; nearly all actives have a fitted effect of over 65% in size
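Purified B. subtilis ClpP, 10 microg/mL final in Tris/HCl pH8 with KCl, BSA, glycerol and Tween-20, cleaved an Abz/nitrotyrosine-quenched decapeptide. Fluorescence (ex 320, em 430) was read at 0 and 20 min at room temperature. Delta was normalized to 5.8 microM ADEP and DMSO/no-enzyme controls.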
CBFb-RUNX1 inh: inhibitors of human CBF-beta and RUNX1 interaction; AlphaScreen CBFb-His/RUNX1-biotin binding, biochemical; Potency, µM (highest dose often 59.8 µM), inactives show top-dose activity, negative = inhibition, usual class: inhibitors; 230,000 tested, under 10 active; Q01196+Q13951; active means well fitted curve in the direction sought with a large enough effect; inconclusive means small, poorly fitted or top-dose-only effect, or effect the other way, or another doubt; inactive means no such curve, though single readings can be large or run the other way; further: % of control where 0% means no effect
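Interaction loss through any mechanism counts as activity. Pre-formed complex of His-CBF-beta and biotin-RUNX1 (30 nM apiece) is incubated with compound 15 min, then with 50 ng nickel and 50 ng streptavidin beads for 90 min before AlphaScreen detection.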
The depositor's hits bear a star; ? = inconclusive; . = not tested or not shown; ! = not active in a repeat; [ ] = remark or other dose. Unless noted, the call rests on the fitted dose curve.

SMILES	MBNL1-CUG inh	Rango dissoc inh	Rango-impB inh	ClpP mod	CBFb-RUNX1 inh
CCN(CC(=O)Nc1ccccc1C(F)(F)F)C(=O)CCSc1ccc(F)cc1	.	2%	5%	13µM*	.
O=C(NCC(c1cccnc1)N1CCN(c2ccccc2F)CC1)Oc1ccccc1 (configuration not stated)	-1%	-1%	-1%	22µM*	-7%
Cc1cc(N2CCCCC2)nc2ccc(NC(=O)CCC(=O)N3CCN(c4cccc(Cl)c4)CC3)cc12	.	.	.	32µM*	.
c1ccc2nc(N3CCNCC3)ccc2c1	.	1%	-2%	4%	13%
c1ccc(C(c2ccccc2)N2CCN(c3ccc4ccccc4n3)CC2)cc1	5%	11%	-3%	18µM*	9%
COc1ccc(C(=O)CCNc2ccc(F)cc2)cc1	-9%	0%	-1%	28µM*	10%
ClC1=C(Cl)C2(Cl)C3C(Cl)C(Cl)CC3C1(Cl)C2(Cl)Cl (configuration not stated)	.	.	.	.	19%[21.7 µM]
CCOc1cc(-c2nc3c(C)cccn3c2NCC2CCCO2)ccc1O (configuration not stated)	13%	5%	0%	14µM*	-4%
CCC1(C)Cc2ccccc2-c2c1c(=O)n(Cc1ccccc1)c1nnnn21 (configuration not stated)	-3%	2%	?	32µM*	11%
C=CCNC(=O)c1c(N)n(Cc2ccco2)c2nc3ccccc3nc12	9%	?	?	16µM*	26%
CN1C(=O)[C@]23CC4=CC=C[C@H](O)[C@H]4N2C(=O)[C@@]1(CO)SS3	.	.	.	.	22%
Oc1cc(Cl)cc(Cl)c1	.	.	.	.	12%[21.7 µM]
CC12CN3CC(C)(CN(C1)P3(=O)Oc1ccccc1)C2=O (configuration not stated)	-3%	-14%	-1%	-1%	12%
CC12CN3CC(c4ccccc4)(CN(C1)C31CCCCC1)C2=O	1%	-3%	0%	13µM*	6%
Cc1cccc(N2CCc3c2nc2ccccc2c3N)c1	?	-6%	1%	25µM*!	-1%
Cc1oc(-c2cccs2)nc1CSCC(=O)N1CCC2(CC1)OCCO2	1%	-5%	2%	1.4µM*	-1%
Cl/C=C/Cl	.	.	.	.	-3%[21.7 µM]
COCCCn1c(N)c(C(=O)OC(C)COC)c2nc3ccccc3nc21 (configuration not stated)	?	?	?	?	-2%
CCCCOCCCn1c(N)c(C(=O)OC(C)COC)c2nc3ccccc3nc21 (configuration not stated)	9%	9.2µM*	?	?	7%
Nc1c(C(=O)OCc2ccccc2)c2nc3ccccc3nc2n1Cc1cccs1	5%	-12%	-7%	28µM*	?
CC[C@@H](CO)NC(=O)[C@H]1C=C2c3cccc4c3c(cn4C)C[C@H]2N(C)C1	?	.	.	.	-6%
Nc1c(C(=O)NCCN2CCOCC2)c2nc3ccccc3nc2n1Cc1ccco1	?	?	?	16µM*	-3%
CC(C)CCNC(=O)c1c(N)n(CC2CCCO2)c2nc3ccccc3nc12 (configuration not stated)	0%	?	?	?	14%
ClP(Cl)(Cl)(Cl)Cl	.	.	.	.	25%[21.7 µM]
Cc1ccc([N+](=O)[O-])cc1C	.	.	.	.	4%[21.7 µM]
SMILES	MBNL1-CUG inh	Rango dissoc inh	Rango-impB inh	ClpP mod	CBFb-RUNX1 inh
Cc1cccn2c(NCC3CCCO3)c(C(C)C)nc12 (configuration not stated)	4%	6%	0%	22µM*	-2%
COCCNC(=O)c1c(N)n(Cc2ccco2)c2nc3ccccc3nc12	?	?	?	?	16%
CN1CCc2cc(O)cc3c2[C@H]1Cc1ccc(O)c(O)c1-3	.	-11%	-1%	28µM*!	.
CC(C)(C)OC(=O)c1c(N)n(Cc2ccco2)c2nc3ccccc3nc12	5%	?	?	-1%	12%
Cc1ccc(-c2cc(-c3ccc(C)cc3)[n+](C)o2)cc1	-2%[11.5 µM]	-2%	2%	14µM*	11%
CNC(=O)Oc1cccc(-c2cn3cc(OC(=O)NC)ccc3n2)c1	?	-25%	?	14µM*	-3%
Clc1cccc(C(Cl)(Cl)Cl)n1	.	.	.	.	7%[21.7 µM]
CCOC(=O)CBr	.	.	.	.	4%[21.7 µM]
COc1ccc(-c2nc(CSCC(=O)N3CCC4(CC3)OCCO4)c(C)o2)cc1OC	0%	?	?	?	7%
Nc1c(C(=O)NCCc2ccccc2)c2nc3ccccc3nc2n1CCN1CCOCC1	7%	?	?	?	?
CCC(C)NC(=O)c1c(N)n(CC2CCCO2)c2nc3ccccc3nc12 (configuration not stated)	?	?	?	35µM*	?
Cc1cc(N2CCOCC2)nc2ccc(NC(=O)CCC(=O)N3CCC4(CC3)OCCO4)cc12	-5%	3%	5%	?	2%
CCCCn1c(N)c(C(=O)NCCN2CCOCC2)c2nc3ccccc3nc21	?	?	?	11µM*	28%
Cc1c(N=Cc2c(O)n(Cc3ccccc3)c(=O)[nH]c2=O)c(=O)n(-c2ccccc2)n1C	-9%[11.5 µM]	-4%	2%	.	12%
NC(Cc1ccc(O)cc1)C(=O)NN=Cc1ccc(N(CCCl)CCCl)cc1 (configuration not stated)	.	0%	-2%	28µM*	.
CC(=O)C1C(N2CC2)CC2C3CCC4=CC(=O)CCC4(C)C3CCC21C (configuration not stated)	.	7%	1%	14µM*	.
c1ccc(C2CO2)cc1 (configuration not stated)	.	.	.	.	4%[21.7 µM]
CC1=NN(c2ccccc2)C(=O)/C1=C/c1c(O)[nH]c(=S)[nH]c1=O	13%	-29%	6%	25µM*	-3%
S=c1[nH]nc(-c2ccco2)n1Cc1ccccc1	?	-5%	6%	28µM*	-2%
CCC(C)OC(=O)c1c(N)n(Cc2cccs2)c2nc3ccccc3nc12 (configuration not stated)	17%	-18%	?	14µM*	?
CC(C)c1cc2c(c(O)c1O)[C@]1(C(=O)O)CCCC(C)(C)C1CC2 (some centres not stated)	.	.	.	.	-15%
Cc1c(N=Cc2c(O)n(Cc3ccco3)c(=O)[nH]c2=O)c(=O)n(-c2ccccc2)n1C	3%	-4%	-2%	11µM*	7%
O=c1c2ccccc2nc(-c2ccco2)n1-c1ccc(Br)cc1	7%	6%	-3%	1%	4%
CCCCCCCC/C=C\CCCCCCCC(=O)OC[C@@H](COP(O)(O)=S)OC	.	.	.	.	-22%
COC(=O)Nc1cccc(OC(=O)Nc2cccc(C)c2)c1	.	.	.	.	15%[21.7 µM]

Bioassay records (PubChem BioAssay)
